# Data taken from PubChem BioAssay AID1626 (SRMLSC, 2009).
# The campaign covered roughly 220,000 compounds. About 2,000 (0.91%) were called active. Inconclusive results (about 2%) are left out. These entries were drawn from the full list. Entries with a potency or affinity are not part of this list. A number with no mark means an inactive call. Cut-off read from the data, not from the text of the source: inconclusive = inhibition above about 80% without an active follow-up result; inactive = below that; test concentration not stated here.
# Assay: M. tuberculosis H37Rv growth inhibitors, H37Rv strain (AID 1626);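 note: bacteria incubated seven days before Alamar blue readout; 0% = bacteria only wells and 100% = bacteria with antibiotic wells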
# Conditions: hits give high values, concentration not given here
row,Compound,inhibition
1,Cn1nc(-c2ccc(OCC(N)=O)cc2)c2ccccc2c1=O,9.43%
2,O=S(=O)(Nc1ccc(-c2cn3ccsc3n2)cc1)c1ccc2c(c1)OCCO2,-7.36%
3,O=C(O)c1cccc(CSc2ncn[nH]2)c1,3.99%
4,CN(Cc1ncc[nH]1)Cc1cn(-c2ccccc2)nc1-c1ccc2c(c1)OCO2,6.67%
5,Cc1ccc(-n2cc(CN(C)CCc3cn[nH]c3)c(-c3cccc(C)c3)n2)cc1,6.61%
6,Cc1ccc(-n2cc(CN(C)Cc3nccn3C)c(-c3ccc(F)cc3)n2)cc1,60.4%
7,Cc1ccc(C)c(-n2cc(CNCCCn3cccn3)c(-c3ccccc3)n2)c1,-1.54%
8,CCn1ccnc1CNCc1cn(-c2cc(C)ccc2C)nc1-c1ccccc1,72%
9,CCn1ccnc1CN(C)Cc1cn(-c2ccccc2)nc1-c1ccc(OC)cc1F,15%
10,CN(Cc1cn(-c2ccccc2)nc1-c1ccc2c(c1)OCO2)Cc1nccn1C,2.66%
11,Cc1ccc(-n2cc(CN3CCN(Cc4nccn4C)CC3)c(-c3cccc(C)c3)n2)cc1,-0.87%
12,CCS(=O)(=O)c1nc(S(=O)(=O)c2ccc(C)cc2)c(NCCCN(C)C)s1,-3.12%
13,Cc1cccc(C(=O)N(c2ccccn2)C(C)c2ccco2)c1 (stereo not drawn),-1.89%
14,CC(c1ccccc1F)n1cc(C(=O)NCc2ccncc2)nn1 (stereo not drawn),-6.06%
15,O=C(NNC(=O)c1cc2cc(OC(F)(F)F)ccc2[nH]1)c1cccc(C(F)(F)F)c1,0.47%
16,CN(C)S(=O)(=O)c1ccc2c(c1)c(=O)c(C(=O)NCCCN1CCCCCC1)cn2C,0.45%
17,O=C(COC(=O)c1ccccc1O)Nc1cc([N+](=O)[O-])ccc1Cl,-5.14%
18,S=C(NC1CCCCC1)c1ccc2c(c1)OCO2,0.26%
19,CCN1CC(CN(C)Cc2cn(-c3ccc(C)cc3)nc2-c2cccc(C)c2)CC1=O (stereo not drawn),13.5%
20,Cc1ccc(-n2cc(CNCCCn3cccn3)c(-c3cccc(C)c3)n2)cc1,69.4%
21,CC(C)OC(=O)c1ccc(NC(=O)c2ccccc2)cc1,69.1%
22,CCCCOC(=O)c1ccc(N)cc1,78.1%
23,CCC(=O)Nc1cccc2c1C(=O)N(C)C2=O,-8.82%
24,COc1ccc(CCNC(=O)Cc2nn(C)c(=O)c3ccccc23)cc1OC,1%
25,Cc1nnc(NC(=O)CSc2nnc(Cc3cccn3C)n2-c2cccc(C(F)(F)F)c2)s1,4.46%

row,Compound,inhibition
1,CC(C)CN(C(=O)COC(=O)c1ccc(-c2ccccc2)cc1)C1CCS(=O)(=O)C1 (stereo not drawn),4.21%
2,COc1ccc2cc(C(c3nnnn3CCc3ccccc3)N3CCC(O)CC3)c(=O)[nH]c2c1 (stereo not drawn),4.28%
3,CCc1ccc2[nH]c(=O)c(C(c3nnnn3CCOC)N3CCN(c4ccccc4)CC3)cc2c1 (stereo not drawn),2.21%
4,O=C(Cn1c(-c2cscn2)nc2ccccc21)Nc1ccc2ccccc2c1,5.71%
5,CC(=O)NCCn1c(SCC(=O)c2ccc(Cl)cc2)nc2ccccc2c1=O,-2.5%
6,Cc1ccc(NC(=O)c2ccc([N+](=O)[O-])cc2Cl)nc1,1.78%
7,Cc1c(C(=O)N2CCCCC2)sc(NC(=O)C2CC2)c1C#N,-1.68%
8,Cc1c(C(=O)N2CCCCC2)sc(NC(=O)C(C)C)c1C#N,-2.5%
9,CCCC1=NN(C(=O)Cc2ccc(OC)c(OC)c2)C(O)(C(F)(F)F)C1 (stereo not drawn),7.79%
10,COc1ccc(-c2oc3ccccc3c(=O)c2OC(C)=O)cc1,67.5%
11,O=C(O)COc1c(-c2ccco2)oc2ccccc2c1=O,-8.35%
12,CCC(C)NS(=O)(=O)c1ccc(NC(C)=O)cc1 (stereo not drawn),-1.33%
13,CC(C)OCC(O)CS(=O)Cc1ccccc1 (stereo not drawn),-8.07%
14,CCC(=O)Nc1ccc2nc(C)n(CC(=O)Nc3ccccc3)c(=O)c2c1,-7.72%
15,COc1ccc(C2c3ccc4ccccc4c3Oc3ncn(Cc4ccco4)c(=N)c32)cc1OC (stereo not drawn),8.86%
16,N=c1c2c(ncn1Cc1ccco1)Oc1ccc3ccccc3c1C2c1ccccc1 (stereo not drawn),20.9%
17,Cc1cnc(C(=O)OCC(=O)Nc2ccc(Oc3ccccc3)cc2)cn1,38%
18,Cc1ccc2c(c1)c1ncnc(N3CCN(c4ccccc4)CC3)c1n2C,0.76%
19,Fc1ccc2[nH]c3c(N4CCc5ccccc5C4)ncnc3c2c1,4.31%
20,Brc1ccc2[nH]c3c(N4CCc5ccccc5C4)ncnc3c2c1,5.42%
21,Cc1ccc2c(c1)c1ncnc(N3CCC4(CC3)OCCO4)c1n2C,-2.11%
22,CCN(CC(=O)NCc1cccs1)C(=O)c1ccc(S(=O)(=O)N(C)C)cc1,2.21%
23,COc1cccc(NC(=O)CN2CCN(S(=O)(=O)c3ccc(F)cc3)CC2)c1,-7.83%
24,O=C1/C(=C\c2ccc(Cl)c(Cl)c2)N2CCC1CC2,15.2%
25,COc1ccc(NCC(=O)Nc2ccc(Br)cc2F)c(OC)c1,75.1%

row,Compound,inhibition
1,CCOc1ccc(OCCC(=O)Nc2ccc(F)cc2C)cc1,-6.9%
2,Cc1ccc(NC(=O)CCC(=O)NNC(=O)COc2ccccc2)c(C)c1,2.24%
3,CCOC(=O)Nc1ccc(C)cc1C,0.47%
4,COc1ccc(Cl)cc1NC(=O)CNc1ccc(F)cc1C,6.38%
5,Cc1ccc(NC(=O)CNc2ccc(OC(C)C)cc2)c(C)c1,46.8%
6,Cc1ccc(NC(=O)C(=O)NCCOc2ccc(Cl)cc2)c(C)c1,7.98%
7,CCOc1ccc(NC(=O)CNc2ccc(C)cc2Cl)cc1,-1.87%
8,C[C@@H]1CC[C@]2(O[C@@H](CCO)C[C@@H](O)[C@@H]2O)O1,-6.09%
9,Cc1nc2sc(C(c3cccc(F)c3)N3CCC(C)CC3)c(O)n2n1 (stereo not drawn),-7.23%
10,O=S(=O)(c1ccc(Cl)c(S(=O)(=O)N2CCCC2)c1)N1CCCC1,-11.7%
11,CC(=O)c1ccc(N2CCN(C(=O)C3(S(=O)(=O)c4ccc(Cl)cc4)CC3)CC2)cc1,1.33%
12,Cc1cc(N2CCN(C)CC2)nc2ccc(NC(=S)N3CCCCC3)cc12,30.4%
13,CN(C(=O)COc1ccc(S(=O)(=O)N2CCOCC2)cc1[N+](=O)[O-])C1CCS(=O)(=O)C1 (stereo not drawn),-7.08%
14,COc1ccc(NC(=O)c2cccnc2N2CCOCC2)cc1,4.7%
15,COc1ccccc1NC(=S)N(CCCN1CCOCC1)Cc1cccs1,-3.58%
16,CCc1cccc2c(C(=O)COC(=O)c3ccc(O)cc3)c[nH]c12,2.75%
17,O=C(COC(=O)c1ccc([N+](=O)[O-])s1)NCc1ccccc1,17.7%
18,Cc1[nH]c2ccccc2c1C(=O)COC(=O)c1ccc([N+](=O)[O-])s1,99.3%
19,CCc1cccc2c(C(=O)COC(=O)c3ccccc3)c[nH]c12,7.6%
20,CCN(C(=O)CCCC(=O)N(CC)c1ccccc1)c1ccccc1,-1.06%
21,Cc1cc(C)nc(SCC(=O)Nc2ccc(S(=O)(=O)Nc3onc(C)c3C)cc2)n1,-9.62%
22,CC(C)(C)CN1CCNC(=O)C1CC(=O)N1CCN(c2ccccc2)CC1 (stereo not drawn),-2.51%
23,O=C(NCc1cccc(C(F)(F)F)c1)c1cc(Cl)ccc1Cl,15%
24,CC1=Nc2ccccc2/C1=C\c1nc(-c2ccc(F)cc2)oc1O,54.8%
25,CC1=Nc2ccccc2/C1=C\c1nc(-c2ccccc2)oc1O,3.61%

row,Compound,inhibition
1,CC(C)(C)CC(C)(C)NC(=O)CSCC(=O)Nc1ccc2ccccc2c1,-8.35%
2,O=C(O)CSCC(=O)NCc1ccccc1,-2.1%
3,CC(C)c1ccc(CNC(=O)CCc2ccccc2)cc1,6.15%
4,O=C(CSCc1ccc(C(=O)O)cc1)Nc1ccc2ccccc2c1,35.7%
5,CCN(CC)C(=N)/C(C#N)=N/Nc1ccccc1,-13.5%
6,Cn1cccc1C(=O)NC(=O)COC(=O)CNC(=O)c1ccc(Cl)cc1Cl,-13%
7,O=C(Cn1nc(C(F)(F)F)c2c1CCCC2)Nc1ccc2c(c1)OCO2,-0.66%
8,CCOc1ccc(C2=NNC(c3cccnc3)=Nc3ccc(OC)cc32)cc1,1.63%
9,N#CCCn1c(C(C#N)(CCC#N)CCC#N)nc2ccccc21,-2.99%
10,COc1ccc(S(=O)(=O)N=C2C=C(C)C(=O)C(C)=C2)cc1,-5.5%
11,COc1ccc(C(=O)ON=C2C=C(C)C(=O)C(C)=C2)cc1,-2.82%
12,COc1cc(C(C(=O)NC(C)(C)C)N(Cc2ccc3c(c2)OCO3)C(=O)c2cnccn2)cc(OC)c1OC (stereo not drawn),-6.38%
13,CCOC(=O)C[C@H]1c2ccccc2S(=O)(=O)N1c1cccc(OC)c1,-8.13%
14,CC(=O)Nc1sc2c(c1CN1CCN(C)CC1)CCCC2,-1.53%
15,CC(=O)Nc1sc2c(c1CN1CCCC1)CCCC2,-3.09%
16,COc1cccc(C(=O)Nc2ccc(NC(C)=O)cc2)c1,-16.8%
17,CC1CCCN(C(=O)Cn2cnc3c2c(=O)n(C)c(=O)n3C)C1 (stereo not drawn),10.5%
18,O=C(OCC(=O)N1CCc2ccccc21)c1cccnc1,-5.16%
19,Cc1cc(C(=O)OCC(=O)N2c3ccccc3CC2C)c(C)o1 (stereo not drawn),7.82%
20,CC1Cc2ccccc2N1C(=O)COC(=O)c1cccnc1Cl (stereo not drawn),3.35%
21,CC1Cc2ccccc2N1C(=O)COC(=O)c1ccc(O)cc1 (stereo not drawn),2.09%
22,CC1Cc2ccccc2N1C(=O)COC(=O)CNC(=O)c1ccc(Br)o1 (stereo not drawn),-10.5%
23,O=C(OCC(=O)N1CCCc2ccccc21)c1ccc(Cl)nc1,60.1%
